Source: PubChem BioAssay AID1159580 (chemical genetic matrix, 2015)
About 2,000 (36%) of roughly 5,500 compounds were called active. Inconclusive results (about 18%) are left out. Some of the results follow. Values without a mark were called inactive. Rule as the data show it: active = normalized growth mostly below about 0.91 (no sharp cut-off); inconclusive = no clear call, values can overlap the other calls; inactive = mostly above about 0.92.

Assay: chemical genetic growth profiling, strain panel (AID 1159580);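 also: tested at 20 µM; growth read once vehicle control cultures reached saturation at 30 °C; 1 = growth at the plate median or of vehicle wells; lower values mean less growth of the strain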
Conditions: S. cerevisiae deletion strains, growth OD
[1] = locus YDL101C, strain DUN1, stronger effect = lower value
[2] = locus YHR030C, strain SLT2, stronger effect = lower value
[3] = locus YAL013W, strain DEP1, stronger effect = lower value
[4] = locus YBR229C, strain ROT2, stronger effect = lower value
[5] = locus YCL061C, strain MRC1, stronger effect = lower value
[6] = locus YDR150W, strain NUM1, stronger effect = lower value
[7] = locus YEL061C, strain CIN8, stronger effect = lower value
[8] = locus YGR078C, strain PAC10, stronger effect = lower value
[9] = locus YGR229C, strain SMI1, stronger effect = lower value
[10] = locus YHR087W, strain rtc3, stronger effect = lower value
[11] = locus YJR043C, strain POL32, stronger effect = lower value
[12] = locus YJR075W, strain HOC1, stronger effect = lower value
[13] = locus YLR039C, strain RIC1, stronger effect = lower value
[14] = locus YLR058C, strain SHM2 (second series), stronger effect = lower value
[15] = locus YLR085C, strain ARP6, stronger effect = lower value
[16] = locus YLR262C, strain YPT6, stronger effect = lower value
[17] = locus YML094W, strain GIM5, stronger effect = lower value
[18] = locus YMR219W, strain ESC1, stronger effect = lower value
[19] = locus YMR263W, strain SAP30, stronger effect = lower value
[20] = locus YNL153C, strain GIM3, stronger effect = lower value
[21] = locus YNL298W, strain CLA4 (second series), stronger effect = lower value
[22] = locus YNL322C, strain KRE1, stronger effect = lower value
[23] = locus YNR030W, strain Alg12, stronger effect = lower value
[24] = locus YOL006C, strain TOP1, stronger effect = lower value
[25] = locus YPL055C, strain LGE1, stronger effect = lower value
[26] = locus YPL241C, strain CIN2, stronger effect = lower value
[27] = locus YPR135W, strain CTF4, stronger effect = lower value

Compound CN(C)/C=C/C(=O)c1ccc(C#Cc2ccccc2)cc1 has a normalized growth (locus YAR019C, strain CDC15, stronger effect = lower value) of 0.982, a normalized growth (locus YBL105C, strain PKC1, stronger effect = lower value) of 0.986 and a normalized growth (locus YBR135W, strain CKS1, stronger effect = lower value) of 0.967. The normalized growth (locus YBR136W, strain MEC1, stronger effect = lower value) was 0.984, the normalized growth (locus YBR160W, strain CDC28, stronger effect = lower value) was 0.97 and the normalized growth (locus YDL017W, strain CDC7, stronger effect = lower value) was 0.977. For the same compound, the normalized growth (locus YDL028C, strain MPS1, stronger effect = lower value) was 0.98, the normalized growth [1] was 0.982 and the normalized growth (locus YDL108W, strain KIN28, stronger effect = lower value) was 0.986. It also gave a normalized growth (locus YDL132W, strain cdc53, stronger effect = lower value) of 0.968, a normalized growth (locus YDL214C, strain PRR2, stronger effect = lower value) of 0.987 and a normalized growth (locus YDR052C, strain DBF4, stronger effect = lower value) of 0.974. For the same compound, the normalized growth (locus YDR054C, strain cdc34, stronger effect = lower value) was 0.975, the normalized growth (locus YDR226W, strain ADK1, stronger effect = lower value) was 0.972 and the normalized growth (locus YDR477W, strain SNF1, stronger effect = lower value) was 0.958. For the same compound, the normalized growth (locus YER123W, strain YCK3, stronger effect = lower value) was 0.955, the normalized growth (locus YER133W, strain GLC7, stronger effect = lower value) was 0.981 and the normalized growth (locus YFL009W, strain cdc4, stronger effect = lower value) was 0.965. The normalized growth (locus YFL029C, strain CAK1, stronger effect = lower value) was 0.976, the normalized growth (locus YFR003C, strain YPI1, stronger effect = lower value) was 0.993 and the normalized growth (locus YFR019W, strain FAB1, stronger effect = lower value) was 0.981. It also gave a normalized growth (locus YFR028C, strain CDC14, stronger effect = lower value) of 0.98, a normalized growth (locus YGR040W, strain KSS1, stronger effect = lower value) of 0.967 and a normalized growth (locus YGR052W, strain FMP48, stronger effect = lower value) of 1.08. For the same compound, the normalized growth (locus YGR092W, strain DBF2, stronger effect = lower value) was 1.01, the normalized growth [2] was 0.874 and the normalized growth (locus YHR079C, strain IRE1, stronger effect = lower value) was 0.99. The normalized growth (locus YHR082C, strain KSP1, stronger effect = lower value) was 1.05, the normalized growth (locus YHR205W, strain SCH9, stronger effect = lower value) was 0.987 and the normalized growth (locus YIL147C, strain SLN1, stronger effect = lower value) was 0.982. For the same compound, the normalized growth (locus YJL095W, strain BCK1, stronger effect = lower value) was 0.935, the normalized growth (locus YJL128C, strain PBS2, stronger effect = lower value) was 0.953 and the normalized growth (locus YJL157C, strain FAR1, stronger effect = lower value) was 0.989. It also gave a normalized growth (locus YJR016C, strain ILV3, stronger effect = lower value) of 0.974, a normalized growth (locus YJR066W, strain TOR1 (second series), stronger effect = lower value) of 0.934 and a normalized growth (locus YJR066W, strain TOR1, stronger effect = lower value) of 0.94. It also gave a normalized growth (locus YKL048C, strain ELM1, stronger effect = lower value) of 0.979, a normalized growth (locus YKL067W, strain YNK1, stronger effect = lower value) of 0.974 and a normalized growth (locus YKL101W, strain HSL1, stronger effect = lower value) of 0.986. The normalized growth (locus YKL193C, strain SDS22, stronger effect = lower value) was 0.976, the normalized growth (locus YKL203C, strain TOR2, stronger effect = lower value) was 1 and the normalized growth (locus YLR113W, strain HOG1, stronger effect = lower value) was 0.972. For the same compound, the normalized growth (locus YLR133W, strain CKI1, stronger effect = lower value) was 0.987, the normalized growth (locus YLR403W, strain SFP1, stronger effect = lower value) was 0.97 and the normalized growth (locus YML070W, strain DAK1, stronger effect = lower value) was 0.967. It also gave a normalized growth (locus YMR001C, strain CDC5, stronger effect = lower value) of 0.984, a normalized growth (locus YMR205C, strain PFK2 (second series), stronger effect = lower value) of 0.994 and a normalized growth (locus YMR277W, strain FCP1, stronger effect = lower value) of 0.973. The normalized growth (locus YNL006W, strain LST8, stronger effect = lower value) was 0.962, the normalized growth (locus YNL020C, strain ARK1, stronger effect = lower value) was 0.992 and the normalized growth (locus YNL161W, strain CBK1, stronger effect = lower value) was 0.965. The normalized growth (locus YNL183C, strain NPR1, stronger effect = lower value) was 0.939, the normalized growth (locus YNL207W, strain RIO2, stronger effect = lower value) was 0.985 and the normalized growth (locus YNL222W, strain SSU72, stronger effect = lower value) was 0.972. For the same compound, the normalized growth (locus YNL307C, strain MCK1 (second series), stronger effect = lower value) was 0.994, the normalized growth (locus YOL078W, strain AVO1, stronger effect = lower value) was 0.98 and the normalized growth (locus YOL136C, strain PFK27, stronger effect = lower value) was 0.976. It also gave a normalized growth (locus YOR061W, strain CKA2, stronger effect = lower value) of 0.979, a normalized growth (locus YOR119C, strain RIO1, stronger effect = lower value) of 1.04 and a normalized growth (locus YOR231W, strain MKK1, stronger effect = lower value) of 0.931. For the same compound, the normalized growth (locus YOR329C, strain SCD5, stronger effect = lower value) was 0.98, the normalized growth (locus YPL031C, strain PHO85, stronger effect = lower value) was 0.968 and the normalized growth (locus YPL153C, strain RAD53, stronger effect = lower value) was 0.939. The normalized growth (locus YPL204W, strain HRR25, stronger effect = lower value) was 0.94, the normalized growth (locus YPL209C, strain IPL1, stronger effect = lower value) was 0.981 and the normalized growth (locus YPL256C, strain CLN2, stronger effect = lower value) was 0.98. It also gave a normalized growth (locus YPR025C, strain CCL1, stronger effect = lower value) of 0.977, a normalized growth (locus YPR106W, strain ISR1, stronger effect = lower value) of 0.985 and a normalized growth (locus YPR111W, strain DBF20, stronger effect = lower value) of 0.97. It also gave a normalized growth (strain NNK1, stronger effect = lower value) of 0.982 and a normalized growth (strain TSCII, stronger effect = lower value) of 0.969.
For COC(=O)c1ccc(C#Cc2ccccc2)o1, the normalized growth [3] was 0.9 (active), the normalized growth [4] was 0.884 (active) and the normalized growth [5] was 0.771 (active). For the same compound, the normalized growth [1] was 0.846 (active), the normalized growth (locus YDL134C, strain PPH21, stronger effect = lower value) was 0.589 (active) and the normalized growth [6] was 0.834. For the same compound, the normalized growth [7] was 0.713 (active), the normalized growth [8] was 0.89 (active) and the normalized growth [9] was 0.961. The normalized growth [2] was 0.323 (active), the normalized growth [10] was 0.902 (active) and the normalized growth (locus YJL187C, strain SWE1, stronger effect = lower value) was 0.913 (active). The normalized growth [11] was 0.822 (active), the normalized growth [12] was 0.875 (active) and the normalized growth (locus YKL190W, strain CNB1, stronger effect = lower value) was 0.731 (active). The normalized growth [13] was 0.55 (active), the normalized growth [14] was 0.992 and the normalized growth [15] was 0.325 (active). For the same compound, the normalized growth [16] was 0.584 (active), the normalized growth [17] was 0.787 (active) and the normalized growth [18] was 0.88 (active). For the same compound, the normalized growth [19] was 0.904 (active), the normalized growth (locus YNL128W, strain TEP1, stronger effect = lower value) was 0.927 and the normalized growth [20] was 0.815 (active). For the same compound, the normalized growth [21] was 0.654 (active), the normalized growth [22] was 0.972 and the normalized growth [23] was 0.793 (active). For the same compound, the normalized growth [24] was 0.349 (active), the normalized growth [25] was 0.767 (active) and the normalized growth [26] was 0.678 (active). The normalized growth [27] was 0.457 (active).
With COC(=O)c1ccc(S(=O)(=O)NCc2ccccc2)n1C the normalized growth [3] was 1.01, the normalized growth [4] was 1.03 and the normalized growth [5] was 1.02. The normalized growth [1] was 1.02, the normalized growth [6] was 1.03 and the normalized growth [7] was 1.06. The normalized growth [8] was 1.02, the normalized growth [9] was 1.02 and the normalized growth [2] was 1.09. The normalized growth [10] was 0.995, the normalized growth [11] was 1.06 and the normalized growth [12] was 1.05. It also gave a normalized growth [13] of 1.02, a normalized growth [14] of 1.03 and a normalized growth [15] of 1.04. It also gave a normalized growth [16] of 1.08, a normalized growth [17] of 1.01 and a normalized growth [18] of 1.01. The normalized growth [19] was 1.01, the normalized growth (locus YMR307W, strain GAS1, stronger effect = lower value) was 1.1 and the normalized growth [20] was 1.05. It also gave a normalized growth [21] of 1.03, a normalized growth [22] of 1.01 and a normalized growth [23] of 1.04. For the same compound, the normalized growth [24] was 1.07, the normalized growth [25] was 0.991 and the normalized growth [26] was 1.01. The normalized growth [27] was 1.15.
